Measurements: PubChem BioAssay AID504332 (National Center for Advancing Translational Sciences (NCATS), 2011)
Several values for one entry are separate records, joined by “and”; a condition that tells them apart may be missing. Equal entries are not always repeated. In all, about 350,000 compounds went through this assay and about 31,000 (8.9%) were called active. About 15% were inconclusive and are not listed. Many of the other results were omitted from the sample, so actives are more common in it than they were. Unmarked numbers belong to inactive results. Calls follow the shape of the dose curve; as a rule, active = well fitted inhibition curve with a large enough effect; inconclusive = small, poorly fitted or top-dose-only effect; inactive = no such curve, though single readings can be large or run the other way.

biological target: Histone-lysine N-methyltransferase EHMT2 (Homo sapiens) (UniProt Q96KQ7); test: qHTS Assay for Inhibitors of Histone Lysine Methyltransferase G9a; conditions: G9a H3K9 monomethylation, AlphaScreen, 2 h; series mostly up to 102 µM; activity, negative = inhibition: at the top concentration; also: nearly all actives have a fitted effect of over 75% in size
Sequence (Q96KQ7 913-1193 limits assumed): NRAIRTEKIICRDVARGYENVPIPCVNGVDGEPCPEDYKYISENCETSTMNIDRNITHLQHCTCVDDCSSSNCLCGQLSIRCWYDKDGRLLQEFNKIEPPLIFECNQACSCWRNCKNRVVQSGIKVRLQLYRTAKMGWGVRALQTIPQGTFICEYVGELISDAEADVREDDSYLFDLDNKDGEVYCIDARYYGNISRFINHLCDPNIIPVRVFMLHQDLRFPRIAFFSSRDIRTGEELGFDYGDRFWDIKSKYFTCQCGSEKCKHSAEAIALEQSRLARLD
Summary of the method: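 G9a (20 nM) preincubated 15 min RT with compounds, then 500 nM biotinylated H3K9 peptide and 20 uM SAM added; 2 h RT reaction. Monomethyl-H3K9 product detected by AlphaScreen with anti-H3K9me1 antibody, streptavidin donor and anti-rabbit IgG acceptor beads.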
% is scaled to controls: 0 for no effect and ±100 for the full control effect; potency is read from the fitted curve at half-maximal effect.

Row | Structure (SMILES) | activity, negative = inhibition | Potency
1 | O=C(CN1CCCC1=O)NCCc1ccccc1 | 27.1% [at 12.7 µM] | –
2 | CN1CCCC(=C(c2cccs2)c2cccs2)C1 | -17.6% [at 12.7 µM] | –
3 | COC(=O)C1=C(c2ccc(Cl)c(C(F)(F)F)c2)C[C@@H]2CC[C@H]1N2C(=O)NC(C)C | 11.8% [at 2.33 µM] | –
4 | CCN1C[C@]2(C)CC[C@H](O)[C@@]34[C@@H]5CC6[C@@H](OC)C[C@@](O)([C@@H]5[C@@H]6O)[C@H](C[C@@H]23)[C@H]14 | 28.6% [at 21.5 µM] | –
5 | COC(=O)C1=C(c2ccc(F)cc2OCc2ccccc2)C[C@@H]2CC[C@H]1N2C(=O)NCc1ccc(Cl)cc1 | 8.03% [at 2.33 µM] | –
6 | CNC(=O)O/N=C(\N)Cc1csc2ccccc12 | 20.1% [at 59 µM] | –
7 | CCOc1ccc(-c2cc(C)[n+](CCN(CC)CC)c(-c3ccc(OCC)cc3)c2)cc1 | 9.19% [at 59 µM] | –
8 | c1csc(CN2CC3(CCNCC3)C2)n1 | -16.9% [at 12.7 µM] | –
9 | c1cc2c(cc1[C@H]1OC[C@H]3[C@@H]1CO[C@@H]3c1ccc3c(c1)OCO3)OCO2 | 39.6% [at 59 µM] | –
10 | COC(=O)C1=C(c2ccc(F)cc2F)C[C@@H]2CC[C@H]1N2C(=O)NC1CC1 | 2.71% [at 0.501 µM] | –
11 | Cc1cc(/C=C2/C(=O)NC(=O)N(Cc3ccco3)C2=O)c(C)n1-c1ccc(C(=O)O)cc1 | – | 35.5 µM (active)
12 | Cc1cccc(-n2c(O)c(C=NC34CN5CN(CN(C5)C3)C4)c(=O)[nH]c2=O)c1 | – | 50.1 µM (active)
13 | Cc1noc(C)c1CSc1nc2cc(S(=O)(=O)N3CCOCC3)ccc2o1 | – | 3.16 µM (active)
14 | CC(=O)N(C1=NCCCS1)c1ccccc1F | 1.9% | –
15 | CCOC(=O)C1CCN(Cc2coc3ccc(Cl)cc3c2=O)CC1 | – | 3.16 µM (active)
16 | COc1cccc(-c2nc3ccc(N4CCN(C)CC4)cc3[nH]2)c1 | – | 44.7 µM (active)
17 | CCN(CC)C(=O)c1ccc(NC(=O)c2sccc2-c2ccccc2)cc1 | -8.18% | –
18 | COc1ccc(NC(=O)N2CCC3(CC2)OCCO3)c(OC)c1 | 18.8% | –
19 | Fc1ccc(N2CCN(Cc3ccc4c(c3)OCO4)CC2)cc1 | – | 8.91 µM (active)
20 | CN(C)S(=O)(=O)c1cc(C(=O)N2CCC(C(=O)O)(c3ccccc3)CC2)ccc1Cl | 8.28% | –
21 | O=C1N=c2ccccc2=C/C1=C\c1c(O)[nH]c(=S)[nH]c1=O | – | 25.1 µM (active)
22 | O=C(N/N=C/c1c(O)n(C2CC2)c(=S)[nH]c1=O)c1ccccc1Cl | 21.3% | –
23 | O=C(C1CCN(CC2CCCCC2)CC1)N1CCCC1 | – | 8.91 µM (active)
24 | CCOc1ccc(CN(CCCl)CCCl)cc1C(=O)OC | 16.9% [at 0.501 µM] | –

Row | Structure (SMILES) | activity, negative = inhibition | Potency
25 | O=C(Nc1cccc2ccccc12)N1CCC2(CC1)OCCO2 | – | 50.1 µM (active)
26 | CCN(N=Nc1nonc1OC)c1nonc1OC | 22.1% [at 59 µM] | –
27 | O=C(CN1CCCCC1)Nc1ccc(Br)cc1C(=O)c1ccccc1Cl | 8.1% | –
28 | CNC(=O)N(C)c1nnc(C(C)(C)C)s1 | -1.28% [at 12.7 µM] | –
29 | Cn1cc(C(=O)OCC(=O)N2CCCC2)c2ccccc21 | 17.1% [at 12.7 µM] | –
30 | Cc1nn(-c2ccccc2)c(C)c1NC(=O)COC(=O)Cc1ccccc1 | -0.2% | –
31 | CCOP(=O)(OCC)C(O)c1ccc(OC)cc1OC (stereo not given) | 7.49% [at 59 µM] | –
32 | O=C(COc1ccc2ccccc2c1)N1CCN(Cc2ccncc2)CC1 | – | 6.31 µM (active)
33 | CCN(CC)C(=O)c1ccc(NC(=O)c2cc(-n3cnnc3)ccc2Cl)cc1 | -47.2% [at 12.7 µM] | –
34 | CCc1ccc(OCC(=O)N2CCN(CC(=O)Nc3ccccc3Cl)CC2)cc1 | -1.72% [at 2.33 µM] | –
35 | C[N+]12CN3CN(CN(C3)C1)C2 | – | 1.12 µM (active)
36 | CC(C)C(N)C(=O)OCCOCn1cnc2c(=O)[nH]c(N)nc21 (stereo not given) | -19.5% [at 2.33 µM] | –
37 | O=C(Cn1c(=O)n(CC2CS2)c2ccccc21)N1CCCCC1 (stereo not given) | -40.4% | –
38 | CCOC(=O)C(O)(c1ccc(N=Cc2ccccc2O)c(C)c1)C(F)(F)F (stereo not given) | 14.5% | –
39 | c1ccc2sc(C3CCCNC3)nc2c1 (stereo not given) | – | 44.7 µM (active)
40 | COc1ccc(-n2c(-c3ccccc3)nc3ccccc3c2=O)cc1 | inactive | –
41 | CCN(CC)CCOC(=O)c1cc2cc(COC)ccc2o1 | – | 17.8 µM (active)
42 | COc1ccc(-c2nn(CCC#N)cc2C(=O)O)cc1 | -18.2% | –
43 | CCN1c2nc3c(C)cccn3c(=O)c2CC2(C(=O)N(C)C(=O)N(C)C2=O)C1C (stereo not given) | 7.48% [at 12.7 µM] | –
44 | Cc1ccc(C)c(NC2=NCCCS2)c1 | -38.9% | –
45 | CC1CCCCN1Cc1cccnc1 (stereo not given) | – | 6.31 µM (active)
46 | CCNC[C@H](O)c1cccc(O)c1 | 5.63% [at 21.5 µM] | –
47 | COc1ccccc1-c1[se]c2ccccc2c1I | 71.9% [at 59 µM] | –
48 | CCN(CC)P(=O)(Oc1cccc(C)c1)N(CC)CC | -21.3% | –

Row | Structure (SMILES) | activity, negative = inhibition | Potency
49 | N#CC1=C(N)Oc2c(c(=O)oc3ccccc23)C1c1ccccc1OC(=O)c1cccs1 (stereo not given) | -9.96% | –
50 | CC(=O)c1c(O)c(C)c(O)c(Cc2c(O)c3c(c(C(=O)/C=C/c4ccccc4)c2O)OC(C)(C)C=C3)c1O | – | 14.1 µM (active) and 2.12 µM (active)
51 | CCCCC(=O)N/N=C/c1c(O)n(CCC2=CCCCC2)c(=O)[nH]c1=O | -31.3% | –
52 | Cc1ccc(P(=S)(c2ccc(C)o2)N2CCOCC2)o1 | -35.9% [at 12.7 µM] | –
53 | COc1cccc(C(=O)N2C[C@H]3C[C@@H](C2)c2cccc(=O)n2C3)c1 | 1.87% [at 12.7 µM] | –
54 | O=C(c1cc2nc(-c3ccccc3)cc(-c3ccccc3)n2n1)N1CCC2(CC1)OCCO2 | 17.4% [at 12.7 µM] | –
55 | COc1ccccc1N1CCN(C(CNC(=O)Oc2ccccc2)c2cccnc2)CC1 (stereo not given) | 4.58% | –
56 | CCN1CCN(c2ccc([N+](=O)[O-])cc2C#N)CC1 | -50% | –
57 | COP(=O)(NS(=O)(=O)c1ccccc1)OC | -8.09% | –
58 | CC(C)(O)c1[se]c2ccccc2c1I | -25.9% | –
59 | CN1CCC(OC(=O)c2cccc(F)c2)CC1 | -16% | –
60 | Cc1cc(-c2n[nH]c(=S)n2-c2ccc(C)c(C)c2)no1 | – | 2.51 µM (active)
61 | COC(=O)C1=C(c2ccccc2OCc2ccccc2)C[C@@H]2CC[C@H]1N2C(=O)NCc1ccc(OC)cc1 | -7.46% [at 2.33 µM] | –
62 | CN(C)/C=C(\C=[N+](C)C)c1[nH]ncc1[N+](=O)[O-] | -35.8% | –
63 | COC(=O)C1=C(c2cccc(OCc3ccccc3)c2)C[C@@H]2CC[C@H]1N2C(=O)NNCc1ccccc1 | 2.91% [at 2.33 µM] | –
64 | COc1cc(-n2c(=S)[nH]c3ccc(C)cc3c2=O)c(Cl)cc1Cl | 20.4% [at 12.7 µM] | –
65 | COc1ccc(C2NCc3ccc4c(c3-n3cccc32)OCO4)cc1OC (stereo not given) | 0.908% [at 12.7 µM] | –
66 | COc1ccc(CCn2c(O)c(C=NCCCn3ccnc3)c(=O)[nH]c2=O)cc1OC | inactive | –
67 | CCOP(=S)(OCC)SCOC(=O)NCC(=O)OC | 22% [at 59 µM] | –
68 | COC(=O)C1=C(c2c(C)noc2C)C[C@@H]2CC[C@H]1N2C(=O)NCc1ccc2c(c1)OCO2 | -4.27% [at 0.501 µM] | –
69 | CC1=C(C(=O)Nc2ccccc2)S(=O)(=O)CCO1 | 2.61% | –
70 | COc1ccc(-c2nc(CS(=O)CC(=O)N3CCC4(CC3)OCCO4)c(C)o2)cc1 (stereo not given) | -4.28% [at 12.7 µM] | –
71 | CC(Cc1ccccc1)NC=O (stereo not given) | 2.33% [at 12.7 µM] | –
72 | COC(=O)C1=C(c2ccc(F)cc2OCc2ccccc2)C[C@@H]2CC[C@H]1N2C(=O)NCc1ccc2[nH]ccc2c1 | 4.96% [at 0.501 µM] | –

Row | Structure (SMILES) | activity, negative = inhibition | Potency
73 | COc1cc2c(cc1OC)[C@@H]1C(=O)c3ccc(O)c(CC=C(C)C)c3OC1CO2 (stereo not given in full) | -32.8% [at 2.33 µM] | –
74 | CN(C)[C@@H]1C(=O)C(C(N)=O)=C(O)[C@@]2(O)C(=O)C3=C(O)c4c(O)cccc4[C@@](C)(O)C3CC12 (stereo not given in full) | – | 22.4 µM (active)
75 | c1csc(CN2CCCC3(CCNCC3)C2)n1 | 7.82% [at 12.7 µM] | –
76 | O=C(CCNS(=O)(=O)c1ccccc1)Nc1ccc(Cl)cc1C(=O)c1ccccc1 | 21.4% [at 59 µM] | –
77 | CCN1CC2C3CCC(C)(O3)C2C1 (stereo not given) | -1.34% | –
78 | Cc1nc2ccc(N3CCN(C)CC3)cc2nc1C | 14.8% | –
79 | CN(C)C(=O)Oc1ccc2c(c1)O/C(=C\c1ccccc1)C2=O | -35.3% | –
80 | CC(C)c1c(CN(C)C(C)Cc2ccccc2)n(C)n(-c2ccccc2)c1=O (stereo not given) | 6.73% [at 59 µM] | –
81 | CN1CCN(C(=O)COc2ccc(C(C)(C)C)cc2Br)CC1 | -8.26% | –
82 | CCN1CCN(c2nc3c(c(=O)[nH]2)CCC3)CC1 | -48.7% | –
83 | C=Cn1ccnc1P(=S)(c1cc(N(CC)CC)ns1)c1nccn1C=C | -9.17% [at 59 µM] | –
84 | CC(=O)NC(=O)NC(C)Cc1ccccc1 (stereo not given) | 4.15% | –
85 | Cc1ccc(Cn2nnnc2CN2CCC(n3nnc4ccccc43)CC2)cc1 | – | 50.1 µM (active)
86 | ClC(Cl)(Cl)c1ccccc1 | -20.6% [at 0.501 µM] | –
87 | CCN1CCN(C(=O)Cc2coc3cc(C)cc(C)c23)CC1 | -6.19% [at 59 µM] | –
88 | Cc1nnc(NC(=O)c2cccn(Cc3cccc(F)c3)c2=O)s1 | 12.5% [at 59 µM] | –
89 | CCc1nnc(NS(=O)(=O)c2ccc(N=Cc3c(O)n(-c4ccccc4)c(=O)[nH]c3=O)cc2)s1 | -36.3% | –
90 | CCOC(=O)C1=C(C)OC(N)=C(C(=O)OC)C12C(=O)Nc1ccc(Br)cc12 (stereo not given) | 8.25% [at 2.33 µM] | –
91 | COC(=O)C1=C(c2ccc(-c3ccccc3)c(F)c2)C[C@@H]2CC[C@H]1N2C(=O)NCc1ccc(F)cc1 | 12.5% [at 0.501 µM] | –
92 | COC(=O)C1=C(c2ccc(F)cc2OCc2ccccc2)C[C@@H]2CC[C@H]1N2C(=O)NCc1ccc(C(C)(C)C)cc1 | 21.1% [at 2.33 µM] | –
93 | CC(=O)c1ccc(OC(NC(=O)Cc2ccccc2)C(Cl)(Cl)Cl)cc1 (stereo not given) | -9.58% | –
94 | Nc1ccc([N+](=O)[O-])cc1 | 6.3% [at 0.501 µM] | –
95 | Cc1nc2nc(C)c(CCC(=O)N3CCC4(CC3)OCCO4)c(C)n2n1 | inactive | –
